Screening data as filed in PubChem.
MARV entry inh: Marburg virus entry inhibition; 300,000 tested, 1.8% active; AID 540276; Marburg virus pseudotyped entry inhibition, cell reporter; Potency, µM (top dose mostly 37.8 µM), for the others: at the top dose activity change, negative = inhibition, most hits filed as inhibitors; calls by dose curve; tested in HEK293 cells; note: potency is the fitted concentration of half-maximal effect; % is set by controls: 0 for no effect and ±100 for the full control effect
Lassa entry inh: Lassa virus entry inhibition; Lassa virus pseudotype entry inhibition, cell reporter; Potency, µM (doses to about 37.9 µM), for inactives: top-dose activity change, negative = inhibition, actives largely listed as inhibitors; 300,000 tested, 1.2% active; AID 540256; calls by dose curve; tested in HEK293 cells; note: potency is the fitted concentration of half-maximal effect; % is set by controls: 0 for no effect and ±100 for the full control effect; nearly all actives have a fitted effect of over 50% in size
FMDV inh: blocks foot and mouth disease virus; FMDV antiviral cell-based qHTS; Potency, µM (titrated, usually from 57.9 µM), without a hit: at the highest dose activity change, negative = inhibition, hits mostly inhibitors; 410,000 tested, 1.2% active; AID 1159524; calls by dose curve; tested in HEK293T cells; note: read-out not given here; potency is the fitted concentration of half-maximal effect; % is set by controls: 0 for no effect and ±100 for the full control effect; nearly all actives have a fitted effect of over 45% in size
Cycloheximide cs: affects cycloheximide protein synthesis inhibition readout, counter-screen; cell reporter, cycloheximide protein synthesis inhibition counterscreen; max response, %; 300,000 tested, 12% active; AID 2314; in the data active = max response mostly above about 13%, no sharp cut-off; inactive = mostly below about 14%; note: read at 38.3 µM for the half of the compounds with a filed dose; 0% is about no effect
Shiga toxin inh: blocks Shiga toxin action in Vero cells | 290,000 tested, 9.2% active | AID 2315 | inhibition, % at 38.7 µM | Vero cells, Shiga toxin protein synthesis inhibition reporter; in the data active = inhibition mostly above about 28%, no sharp cut-off; inactive = mostly below about 43%; note: 0% is about no effect
HCV inh: blocks hepatitis C virus; Huh7.5.1 HCVcc-Cre infection, luciferase reporter, 44 h; Potency, µM (series often up to 41.8 µM), for the others: at the top dose activity change, negative = inhibition, most hits filed as inhibitors; 340,000 tested, 3.4% active; active = well fitted inhibition curve with a large enough effect; inconclusive = small, poorly fitted or top-dose-only effect, or another doubt; inactive = no such curve, though single readings can be large or run the other way; note: potency is the fitted concentration of half-maximal effect; % is set by controls: 0 for no effect and ±100 for the full control effect
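A cell-based infection assay in which seeded cells (1,000 per well) receive test compound after 4 h, are inoculated with HCVcc-Cre at approximately 0.5 moi, and are incubated 44 h before luminescence detection.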
The depositor's hits bear a star; ? = inconclusive; · = not tested or not shown; ! = not confirmed by another sample; [ ] = another dose, or the depositor's remark. The list is not random: actives were taken first. Their share in the collection is about 13%.

SMILES	MARV entry inh	Lassa entry inh	FMDV inh	Cycloheximide cs	Shiga toxin inh	HCV inh
COC(=O)c1ccc(CN2CCSC2=N)cc1	·	·	-26.6%	-1.9	-3.7	18.6%
COc1ccc(-c2cc(C(=O)Nc3nc4ccccc4s3)c3ccccc3n2)cc1OC	?	?	0.0%	16.2*	42.7*	-24.0%
O=C(COc1ccccc1)NC1=NCCS1	12.2%	?	33.8%	41.0*	95.1*	6.6%
Cc1ccc(/C=N/Nc2ccc(Cl)nn2)cc1	·	·	56.6%	13.2*	44.7*	5.9%
Cc1cc(=O)[nH]c(SCc2cn3ccccc3n2)n1	-5.7%[46.1 µM]	?	2.3%	5.8	9.7	6.6%
COc1cc(OC)cc(C(=O)Nc2cccc3nc(C)ccc23)c1	?	?	11.6%	-2.2	1.3	-12.1%
N#C/C(=C(/O)COC(=O)c1ccccc1O)c1nc2ccccc2s1	-4.1%[46.1 µM]	2.1%	?	7.9	28.1	4.7%
OC1(c2ccc(F)cc2)CCN(Cc2cccnc2)CC1	3.8%	7.1%	-17.7%	-1.5	·	-1.5%
CCC(C)(C)n1nnnc1C(c1ccccc1)N1CCN(Cc2ccccc2)CC1 (stereo unspecified)	1.5%[46.1 µM]	1.5%[46.1 µM]	-10.7%	1.4	2.1	18.4%
CCCC(=O)NC(=S)Nc1sc2c(c1C(N)=O)CCC2	-6.8%	14.3%	56.6%	17.0	64.7	-23.7%
Oc1c(C(c2ccccn2)N2CCCCC2)cc(Cl)c2cccnc12 (stereo unspecified)	·	·	-28.4%	-1.1	20.0	10µM*
CC(=O)c1ccc(NC(=O)c2noc(C(C)C)c2[N+](=O)[O-])cc1	·	·	40.8%	40.6*	37.5	-9.4%
Cc1ccc2oc(C(=O)N(C)Cc3ccon3)c(C)c2c1	·	·	68.9%	53.6*	46.6*	-8.5%
C/C(CCc1ccccc1)=N\NC(=S)NCCc1ccccc1	?	?	12.3%	-1.9	-5.4	-17.9%
COc1ccc(-c2nc3ccccc3s2)cc1	·	·	-78.0%	15.9*	17.7	2.1%
Nc1nc(-c2cc3ccccc3o2)cs1	-9.7%	?	37.7%	32.6*	97.7*	-5.5%
CCOc1ccc(CC(=O)NCc2ccc3c(c2)CCN3C(C)=O)cc1OCC	·	-2.4%[46.1 µM]	-2.4%	·	·	·
CCOC(=O)C1=C(C)N(CCCCCC(=O)O)C(=O)NC1c1ccccc1OS(=O)(=O)c1ccc(C)cc1 (stereo unspecified)	·	·	-22.1%	·	·	1.6%
O=C(Nc1ccccc1C(=O)NCCc1ccccc1)c1cnccn1	?	0.8%[46.1 µM]	22.3%	19.4*	46.6	-15.7%
CCOC(=O)C1CCCCN1C(=O)CCc1nnc(-c2ccc3c(c2)OCO3)o1 (stereo unspecified)	?	29.7%	12.6%	·	·	19.5%
O=S(=O)(c1ccc(Cl)s1)N1CCNCC1	·	·	-17.0%	·	·	11.9%
O=C(NC1Cc2ccccc2C1)c1cc(COc2ccc(F)cc2Cl)on1	·	·	3.8%	-4.3	-6.2	-13.7%
CC1CCC(C(C)C)C(OCC(O)CN2CCOCC2)C1 (stereo unspecified)	?	8.9%	·	-2.6	-20.4	5.3%
CCOc1ccccc1NC(=O)C(OC(=O)c1ccc(N(C)C)cc1)c1ccccc1 (stereo unspecified)	?	?	-16.1%	6.4	-8.1	11.2µM*
CCCCNc1c(-c2ccc(OC)c(Sc3ccc(OC)cc3)c2)nc2ccccn12	·	·	-27.4%	·	·	10µM*
SMILES	MARV entry inh	Lassa entry inh	FMDV inh	Cycloheximide cs	Shiga toxin inh	HCV inh
CC1CCCCC1NC(=S)Nc1cccc(S(=O)(=O)N(C)C)c1 (stereo unspecified)	22.0%[46.1 µM]	-3.4%	9.0%	-8.8	12.5	3.4%
C=CCn1c(NCc2ccccc2)nc2ccccc21	?	15.5%	7.1%	15.5*	50.5	-0.4%
COc1ccc(C2(C(=O)Nc3ccc(C(=O)O)cc3)CCOCC2)cc1	-6.1%	-3.9%	-14.8%	-3.4	-13.4	13.2%
COCC(C)NC(=O)CCS(=O)(=O)c1nc(-c2ccc(OC)cc2)cc(C(F)(F)F)n1 (stereo unspecified)	?	?	31.6µM*	-1.5	-9.4	?
O=C(Oc1cccc(-n2cnnn2)c1)c1ccco1	1.8%[46.1 µM]	3.7%	-2.5%	-1.2	6.1	-2.4%
O=C(Cn1nc(CNc2ccc(Cl)cc2)[n+]2c1CCCCC2)c1ccccc1	11.7%	-0.5%	-4.4%	2.2	-3.0	13.3%
Cc1ccc(NC(=O)Cc2nnc(SCC(=O)Nc3ccc(N4CCOCC4)cc3)n2C)cc1	-16.7%	-8.2%	16.1%	-0.7	-8.7	-6.7%
Cc1ccc(NC(=O)CCC(=O)N2CCOc3ccccc32)c(Cl)c1	6.1%[46.1 µM]	4.1%[46.1 µM]	-21.9%	10.7*	16.9*	-1.1%
Cc1ccc(C(=O)CC2(O)C(=O)N(CN3CCOCC3)c3ccccc32)cc1 (stereo unspecified)	6.7%[46.1 µM]	0.5%	20.4%	18.1*	44.4*	16.2%
Cc1cc(C)cc(-n2nc(C)cc2N)c1	-9.7%	-10.2%	21.0%	-3.6	50.2	10µM*
CC(=O)c1ccc(-c2ccc(C(=O)Nc3nc(-c4ccccn4)cs3)o2)cc1	·	·	-3.7%	·	·	2.51µM*
COc1ccccc1Nc1nnc(SCC2CCCCO2)s1 (stereo unspecified)	7.08µM*	·	-48.3%	26.1*	50.6	7.94µM*
O=C(Nc1ccccn1)c1cc(-c2cccc(Cl)c2)nc2ccccc12	?	?	-18.2%	-1.8	16.9	15.8µM*
CC(=O)c1cccc(NC(=O)c2ccccc2-c2ccccc2C(=O)O)c1	·	·	9.3%	-4.8	-15.7	8.3%
O=C(COC(=O)c1ccccc1SCC(=O)N1CCCC1)Nc1ccccc1	16.7%[46.1 µM]	?	2.3%	17.4*	42.9	-3.9%
COc1ccc(/C=N/Nc2nncn2N)cc1Br	?	?	27.8%	21.5*	·	0.5%
CC/C(=N\NC(=O)c1ccccc1Cl)c1c(O)n(C2CCCCC2)c(=O)[nH]c1=O	·	·	1.9%	13.7*	11.8	8.5%
Cc1ccc(NC(=O)CN2CCc3cc4c(cc3C2C)OCCCO4)cc1 (stereo unspecified)	?	-29.2%[46.1 µM]	-19.7%	2.4	1.2	?
Cc1ccc(-c2cc3c(nn2)-c2ccccc2C3=O)cc1	·	·	10µM*	21.7*	24.5*	-2.0%
Cc1cccc(N2CCN(CCNC(=O)Nc3ccc(Cl)cc3)CC2)c1C	7.3%[46.1 µM]	14.3%[46.1 µM]	0.0%	·	·	·
O=C1c2ccc(O)c(O)c2C(=O)c2c(O)ccc(O)c21	·	·	22.4µM*	·	·	·
CCn1cc(CN(C)S(=O)(=O)c2cccc([N+](=O)[O-])c2)cn1	-7.6%[46.1 µM]	0.9%[46.1 µM]	10.0%	1.0	-7.9	-9.3%
